Source: PubChem BioAssay
The sample as a whole holds a higher share of hits than the screen did.
Pf Dd2 inh: blocks in vitro growth of P. falciparum Dd2; Potency, µM (highest dose often 28.9 µM), most hits filed as inhibitors; AID 1347417; 120,000 tested, 4.3% active; P. falciparum Dd2 growth, SYBR Green, 72 h; active = well fitted inhibition curve with a large enough effect; note: nearly all actives have a fitted effect of over 65% in size
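Infected erythrocytes (Dd2, 0.3% parasitemia, 2.5% hematocrit final) are added to compound in RPMI-1640/Albumax II medium, grown 72 h at 37C in low oxygen, then lysed with saponin/Triton-X containing SYBR Green and read by fluorescence.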
Large screens that a line does not name were inactive.

CSc1ccc(/C=C/c2nc3ccccc3c(=O)n2-c2cccc(Cl)c2C)cc1	none
Fc1ccccc1CN1CCNc2cnc(Oc3ccccc3)cc2C1	none
Cc1cnc(C(=O)NC2C[C@H]3CC[C@@H](C2)N3C(=O)c2ccccc2)cn1 (stereo not given in full)	none
CC(C)c1nncn1C1CCN(S(=O)(=O)c2cc(F)cc(F)c2)CC1	none
CCCN1CCC2(CCN(C(=O)c3ccc(C)cc3)CC2)Oc2ccccc21	none
O=C(CC1CCCCC1)NC1CCN(C(=O)N2CC3CC(C2)[C@H]2CCCC(=O)N2C3)CC1 (stereo not given in full)	none
COc1cccc(CC(=O)N[C@H](C)c2onc(-c3ccc(F)cc3)c2C(=O)O)c1	none
CC1CCN(S(=O)(=O)c2ccc(C(=O)Nc3sc4c(c3C(N)=O)CC(C)(C)NC4(C)C)cc2)CC1	none
OCC1CCCCN1CCNc1nccc(-c2cccnc2)n1 (stereo not given)	none
O=C(C1CCC1)N1CCCC1c1nc(C2CCOCC2)no1 (stereo not given)	none
CCCN1CCC2(CCN(C(=O)c3ccccc3)CC2)Oc2ccccc21	none
CN(C)S(=O)(=O)N1CCCC1C(=O)Nc1ccc(-c2cccc(F)c2)cc1 (stereo not given)	none
O=c1oc2c3c(ccc2c2ccccc12)OCN(Cc1ccccc1Cl)C3	Pf Dd2 inh 5.6µM
CN(CC1CCOCC1)C(=O)Cc1c(F)cccc1Cl	none
COc1ccc(CCN2C(=O)N(c3ccc(C)cc3)C(=O)C2CC(=O)Nc2ccc(F)cc2)cc1 (stereo not given)	none
COCCN1CCN(C[C@@H]2C=C(C)[C@H](Cc3nnc(-c4ccc(N(C)C)cc4)o3)C[C@H]2C(C)C)CC1	Pf Dd2 inh 3.98µM
COc1ccc(-c2ccc(C(=O)N3Cc4[nH]cnc4CC3C(=O)O)o2)cc1 (stereo not given)	none
Cn1ncc(N2CCC(CNC(=O)c3cccc(-c4ncc[nH]4)c3)C2)cc1=O (stereo not given)	none
COc1ccc(-c2nnc(C[C@@H]3C[C@@H](C(C)C)[C@H](CN4CCN(C)CC4)C=C3C)o2)cc1	none
COc1cc(OC)c(OC)cc1CN1C[C@@H]2C(=O)N(C)C(=O)[C@@H]2C1	none
Cc1ccc(C(=O)c2cn(Cc3ccccc3)c3cc4c(cc3c2=O)OCCO4)cc1	none
COc1ccc(NC(=O)C2CCCN(c3cnccn3)C2)c(OC)c1 (stereo not given)	none
COc1cc(NC(=O)Nc2nnc(N3CCCCC3)s2)cc(OC)c1	none
CC(C)(C)C1CCc2nc(NC(=O)COc3ccccc3[N+](=O)[O-])sc2C1 (stereo not given)	none
COc1cc2c(cc1OC)C(CNC(=O)c1cccc(F)c1)N(C(=O)Nc1ccc(C)cc1)CC2 (stereo not given)	none
COc1ccc(NC(=O)c2cc3n(n2)CC(c2ccc(Cl)cc2)OC3)cc1OC (stereo not given)	none
c1ccc(-c2cnc3n2C[C@H](CNCc2nccs2)OC3)cc1	none
Cc1noc(C)c1S(=O)(=O)N1CCCN(S(=O)(=O)c2ccccc2)CCC(=O)NCC1	none
COc1ccccc1C(=O)NC[C@H]1Cn2c(-c3ccc(Cl)cc3)cnc2CO1	Pf Dd2 inh 11µM
CCOc1ccc(NC(=O)C2CCCN(c3nnc(C)c4c(C)n(-c5ccccc5)nc34)C2)cc1 (stereo not given)	none
CCc1cccc(NC(=O)Cn2c(C)cc3nc4n(c(=O)c32)CCCCC4)c1	none
CCC1(N2CCN(C(=O)c3ccccc3C(F)(F)F)CC2)CCN(C(=O)C(C)C)C1 (stereo not given)	none
CC(C)CN1C(=O)c2ccccc2C(C(=O)N2CCSCC2)C12CCCC2 (stereo not given)	none
COc1ccccc1CNC(=O)c1ccc2c(c1)CCN2S(=O)(=O)c1ccccc1	none
O=C(O)C1(Oc2ccc3ccccc3c2)CCN(Cc2ccc(CO)o2)CC1	none
Cc1cccc(CCNC(=O)CN(c2ccc(C(C)C)cc2)S(=O)(=O)c2c(C)nn(C)c2C)c1	Pf Dd2 inh 10µM
Cn1cc(CN2C[C@@H]3C[C@H]2C(=O)N(CC2CC2)c2ccccc2O3)c2ccccc21	none
COCC(=O)N[C@@H]1CN(Cc2ccc(Cl)cc2F)C[C@H]1CO	none
CCOC(=O)N1CCc2c(sc3c2c(=O)n(-c2ccc(Cl)cc2)c(=O)n3CC(C)C)C1	none
Cc1ccccc1CN1C(=O)c2ccccc2Sc2ccc(C(=O)O)cc21	none
Cc1cccc(-c2cc(C(=O)O)c3c(-c4ccc(F)cc4)[nH]nc3n2)c1	Pf Dd2 inh 7.94µM
CCn1nccc1C(=O)N1CC2CC(C1)[C@H]1CCCC(=O)N1C2 (stereo not given in full)	none
CN(C)C[C@@H]1CN(c2ncccn2)C[C@H]1NC(=O)c1cccc(F)c1	none
CCOc1ccccc1C(=O)N1CCC(c2n[nH]c(=O)n2-c2ccccc2)CC1	none
CN(Cc1cccnc1)c1nc2c(c(=O)[nH]1)CCN(Cc1ccc(F)cc1Cl)CC2	Pf Dd2 inh 2.82µM
O=C(C1CCN(Cc2ccco2)CC1)N1CCC2(CCCNC2=O)C1 (stereo not given)	none
CNC(=O)N1CCC(OC2CCN(Cc3ccccc3)CC2)CC1	none
CCN(CC)CCNC(=O)c1cc(-c2ccc(Br)s2)nc2ccccc12	Pf Dd2 inh 11µM
Cn1c(Cn2cccn2)nnc1C1CCCN(C(=O)Cc2cccnc2)C1 (stereo not given)	none
COc1ccc(C(=O)N2CCC(N3CCNC3=O)CC2)cc1	none
O=C1CC(c2noc(-c3nccc4ccccc34)n2)CN1C1CCCCC1 (stereo not given)	none
O=C1Nc2ccccc2CNC12CCN(Cc1c[nH]c3ccccc13)CC2	none
O=C(C[C@@H]1O[C@H](CNC(=O)c2ccccc2)[C@@H](O)[C@H]1O)NC1CC1	none
Cc1ccc(Nc2nc(C(N)=O)c(NC(=O)c3ccccc3Br)s2)cc1	Pf Dd2 inh 10µM
O=C1NCCCCCN(C(=O)CC2CCCCC2)[C@@H]2C[C@@H](C(=O)N3CCc4ccccc4C3)C[C@H]12	Pf Dd2 inh 7.1µM
CCN(C(=O)CN1C(=O)c2ccccc2Sc2ccc(C(=O)OC)cc21)c1cccc(C)c1	Pf Dd2 inh 11.2µM
CCOc1ccc(-n2c(SCC(=O)Nc3ccc4c(c3)OCCO4)nc3c([nH]c4ccccc43)c2=O)cc1	none
COC(=O)c1c(NC(=O)COc2c(C)ccc(C)c2C)sc2c1CCC(C)C2 (stereo not given)	none
O=C(O)c1cc(-n2c(/C=C\c3ccc(F)cc3)nc3ccccc3c2=O)ccc1Cl	none
COc1ccc(Nc2cc(C)nc(-n3nc(C)cc3C)n2)cc1Cl	Pf Dd2 inh 3.5µM
CCc1nnc2ccc(NC(C)C)nn12	none
CCCCNC(=O)CCC(=O)NNc1nc2ccccc2c2nc(-c3ccccc3)nn12	none
O=C([C@@H]1C[C@H](F)CN1S(=O)(=O)Cc1ccccc1Cl)N1CCCCC1	none
c1cc2nc(C3CCCCN3)[nH]c2cn1 (stereo not given)	none
COCCN1CC(C(=O)N(C)Cc2sccc2C)CCC1=O (stereo not given)	none
CC(C)c1nc2c(c(-c3ccc(O)cc3)n1)CN(Cc1cccn1C)CC2	none
CSc1nc(Nc2ccc(C)cc2C)cc(-c2ccccc2)n1	none
CCOCCCNc1ncnc2c1CN(C1CCNCC1)C(=O)CN2C	none
COc1cc(C)c(-c2nc(Cn3cncn3)c(C)o2)cc1C	none
CCOc1ccc(-c2cn3c(n2)sc2cc(C(=O)NCCCN(CC)CC)ccc23)cc1	Pf Dd2 inh 2.8µM
